The values below come from PubChem BioAssay AID485349 (National Center for Advancing Translational Sciences (NCATS), 2010).

Screen size: about 320,000 compounds; about 620 (0.19%) were called active. What follows is part of a selection rich in actives, with near analogues and random picks from the rest. A number with no mark means an inactive call. Calls come from the whole dose curve; as a rule, active = well fitted activation curve with a large enough effect; inconclusive = small, poorly fitted or top-dose-only effect; inactive = no such curve, though single readings can be large or run the other way.
Potency is the fitted concentration of half-maximal effect.

The nature of the test: qHTS Assay for Identifying a Potential Treatment of Ataxia-Telangiectasia. For activation: % of control where 0% means no effect. Note: nearly all actives have a fitted effect of over 45% in size. The settings on record: F2112 A-T fibroblasts, KAP-1 phosphorylation AlphaLISA, neocarzinostatin DNA damage 30 min before lysis; series mostly up to 57.5 µM; activation: at the top concentration. The gist of the method: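 hTERT-immortalized A-T patient fibroblasts (F2112), 500 cells/well in OPTI-MEM, 1% FBS, got compounds for 60 min, then NCS for 30 min at 37C. Lysates were then assayed for phospho-KAP-1 by AlphaLISA (anti-pKAP1 donor, anti-KAP1 acceptor beads), 6 hr at 25C.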
`O=C(Nc1ccccc1N1CCN(C(=O)c2ccccc2)CC1)c1ccco1`: the “activation” value is 7.67%.
Take `O=C(NCCc1csc(-c2ccccc2)n1)c1ccccc1F`: the Potency is 22.4 µM (active).
Consider `O=C(Nc1cccc2c1N(C(=O)c1ccco1)CCC2)c1ccco1`, for which the Potency is 35.5 µM (active).
Take `O=P(O)(CN1CCCCC1)CN1CCCCC1`: the “activation” value was 6.95%.
Take `Fc1ccc(CNCc2ccc(Br)cc2)cc1`: the “activation” value is 17.2%.
`C[C@@H]1CN([C@@H](C)CO)C(=O)c2cc(NC(=O)C3CC3)ccc2O[C@H]1CN(C)C`: the “activation” value is 8.61%.
For the molecule `COCCn1c(C)cc(C(=O)COC(=O)/C=C/c2cccc(OC)c2)c1C`, the “activation” value was -1.3%.
For `Cc1cccc(CN2CCN(Cc3cnn(-c4ccccc4F)c3)CC2CCO)n1` (stereo not given), the “activation” value is 11.2%.
On the same count and under the same terms, in the case of `CCCCNC(=O)C(C)N(CCN(C)C)C(=O)CCCCCN1C(=O)NC(c2ccc(Cl)cc2)C(C(=O)OCc2ccccc2)=C1C` (stereo not given) it was 8.98%; in that of `O=S(=O)(NCCc1csc(-c2ccccc2)n1)c1cccnc1`, -3.45%.
On the same count and under the same terms, in the case of `COc1ccc2[nH]c3c(c2c1)CCN1C(=O)C(CC(=O)NCCc2ccccn2)C[C@H](C(=O)N2CCOCC2)[C@@]31C` (stereo not given in full) it was 10.7%.
`COc1ccc(-c2nc(CCNC(=O)c3ccc(Br)o3)cs2)cc1`: the “activation” value was 11.6%.
Turning to `O=S(=O)(NC1CCN(S(=O)(=O)c2ccc3c(c2)OCCO3)CC1)c1c(F)cccc1F`, the “activation” value was -5%.
On to `CC[C@]12c3[nH]c4ccc(Cl)cc4c3CCN1C(=O)[C@@H](CC(=O)NCCN1CCOCC1)C[C@@H]2C(=O)N1CCN(C(=O)C2CC2)CC1`, for which the “activation” value is -2.31%.
Turning to `O=C(NCCC(=O)N1O[C@@H]2C=C[C@H]1C2)OCC1c2ccccc2-c2ccccc21`, the activation is -1.69% [at 11.5 µM].
As to `CC1CCCN(C(=O)c2ccc3c(c2)C(=O)N(CCC2=CCCCC2)C3=O)C1` (stereo not given), the “activation” value is -18.6%.
Regarding `CC/C=C/C(=O)N1CC2(CC(c3cccc(NC(=O)CC)c3)=NO2)C[C@H]1C(N)=O` (stereo not given in full), the “activation” value was 0%.
Turning to `CCOC(=O)N1CCC(Nc2c(NCCN3CCN(c4cccc(Cl)c4)CC3)c(=O)c2=O)CC1`, the “activation” value was 7.77%.
On the same count and under the same terms, in the case of `O=C(NCC1CCCO1)c1ccc(S(=O)(=O)Nc2ccc(F)cc2)cc1` (stereo not given) it was 0.226%.
On to `O=C(OCCN=C1NS(=O)(=O)c2ccccc21)c1cccc([N+](=O)[O-])c1`, for which the “activation” value was 0.583%.
Still for that read-out and setting: in the case of `O=C(O)c1[nH]c2ccccc2c1C(c1cccc(O)c1)c1c(C(=O)O)[nH]c2ccccc12` it was -5.26%.
Consider `O=c1o[nH]c(-c2ccccc2)c1N=Nc1c(F)cccc1Cl`, for which the “activation” value is -14.2%.
On to `CCOC(=O)C1=CN(Cc2ccc(Br)cc2)S(=O)(=O)NC1C` (stereo not given), for which the “activation” value was -9.89%.
For `O=C(NCC1CCCO1)/C(=C\c1ccco1)NC(=O)c1ccccc1` (stereo not given), the “activation” value was 20.5%.
For `COc1ccc(N(CC(=O)Nc2ccc(C)cc2C)S(=O)(=O)c2ccccc2[N+](=O)[O-])c(OC)c1`, the activation is 2.47% [at 11.5 µM].
As to `C/C=C\C=C\C(=O)N1CC2(CC(c3cccc(NC(=O)/C(C)=C\C)c3)=NO2)C[C@H]1C(N)=O` (stereo not given in full), the Potency was 25.1 µM (active).
Take `CCN(CC)P(=O)(Nc1ccc(SC(F)F)cc1)c1ccc(N(C)C)cc1NC(=O)c1ccco1` (stereo not given): the “activation” value is 1.66%.
`COc1ccc(C(C)NC(=S)NC2CCCCC2)cc1OC` (stereo not given): the “activation” value was 7.74%.
For the molecule `O=C1CCCN1C(=O)COc1ccc([N+](=O)[O-])cc1`, the “activation” value is -6.5%.
Still for that read-out and setting: in the case of `CC(C)Cc1ccc(S(=O)(=O)N2CCN(C(=O)c3ccco3)CC2)cc1` it was 6.31%; in that of `O=C(Nc1ccccc1C(=O)N1CCCCC1)c1ccco1`, 8.96%.
Still for that read-out and setting: in the case of `Cc1ccc(CNC(=O)Cc2cn(C)c3ccccc23)cc1` it was 12.3%.
In the case of `CCOC(=O)N1CCC(Nc2c(NCCCN3CCN(c4ccc(OC)cc4)CC3)c(=O)c2=O)CC1`, the Potency was 11.2 µM (active).
As for `O=C(Nc1ccccc1)N1CCC(C(=O)N2CCN(Cc3ccccc3)CC2)CC1`, the “activation” value was -5.34%.
On to `CC(=O)C1=C(O)C(=O)N(c2ccc(S(N)(=O)=O)cc2)C1c1ccccc1F` (stereo not given), for which the “activation” value is -0.685%.
As to `N=c1ccn(CC(=O)NC(N)=O)c2ccccc12`, the “activation” value is 6.18%.
Turning to `Cc1ccc(C(=O)N/C(=C\c2ccco2)C(=O)NC2CCS(=O)(=O)C2)cc1` (stereo not given), the Potency is 10 µM (active).
For `CCOC(=O)N1CCC(Nc2c(NCCCN3CCN(CC)CC3)c(=O)c2=O)CC1`, the “activation” value was 0.0532%.
Still for that read-out and setting: in the case of `C/C=C(/C)C(=O)Nc1cccc(C2=NOC3(C2)C[C@@H](C(N)=O)N(C(=O)C2(C)CC2)C3)c1` (stereo not given in full) it was 32.3%.
Regarding `Cc1cccc(-n2c(SCC(=O)Nc3cccc(S(=O)(=O)NC4=NCCCCC4)c3)nc3ccccc3c2=O)c1C`, the “activation” value was 5.49%.
For `CCN(C(=O)COC(=O)c1c(C)nn(-c2ccccc2)c1Cl)c1c(N)n(Cc2ccccc2)c(=O)[nH]c1=O`, the “activation” value is -3.48%.
As for `CCCCCCCCCCCCN1C(=O)CSC1c1cccnc1` (stereo not given), the “activation” value was 8.52%.
As for `O=C(NCc1ccco1)/C(=C/c1ccco1)NC(=O)c1ccccc1`, the “activation” value is -8.8%.
On the same count and under the same terms, in the case of `COC(=O)c1ccc(C2C(Oc3ccccc3C)C(=O)N2CCc2ccc(OC)c(OC)c2)cc1` (stereo not given) it was 26.3%; in that of `Cc1ccc(S(=O)(=O)N2CCN(C)CC2)cc1C(=O)NC1CCCCC1`, 1.7%.
